# Laboratory results: PubChem BioAssay
# Results filed as inconclusive are left out. The source made the active and inactive calls. Unless noted, how the calls were made is not given here.
# Experiments:
# [1] = hit retest on RPL19A-GFP reporter strain – cell-based, S. cerevisiae, flow cytometry, cherry picks, mother/daughter gates, confirmation (AID 2270;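 active means GFP response below 50% of the DMSO control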); settings: 3 h, at 10 µM, stronger effect = lower value, 100 = same GFP as DMSO wells
# [2] = yeast TOR pathway reporter LAP4-GFP change – cell-based, cherry picks, flow cytometry, mother/daughter gates, confirmation (AID 2271;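 active means GFP response above 150% of the DMSO control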;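 further: ratio of sample to DMSO plate mean so 100% equals DMSO level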); settings: S. cerevisiae LAP4-GFP strain, 3 h, at 10 µM, stronger effect = higher value
# [3] = TOR pathway CIT2 reporter hit retest – S. cerevisiae, GFP fusion, cherry picks, mother/daughter gates, confirmation (AID 2274;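 active means GFP response above 150% of the DMSO level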); settings: S. cerevisiae CIT2-GFP strain, flow cytometry, 3 h, at 10 µM, stronger effect = higher value
# [4] = rapamycin-like changes in RPL19A-GFP expression – cell-based, S. cerevisiae, multiplex flow cytometry, primary screen (AID 1862; in the data active means percent of DMSO control GFP below about 86%;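 further: lower values mimic rapamycin by blocking the RPL19A rise seen in DMSO cells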); settings: S. cerevisiae RPL19A-GFP strain, flow cytometry fluorescence, 3 h; at 10 µM; stronger effect = lower value
# [5] = TOR pathway GLN3 branch reporter MEP2-GFP changes – S. cerevisiae, multiplex flow cytometry, primary screen (AID 1867;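 active means GFP response, as percent of the DMSO control, above the screen-wide mean plus 3 SD, about 139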;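 further: median GFP channel fluorescence of barcode-gated MEP2-GFP cells measured by flow cytometry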); settings: S. cerevisiae MEP2-GFP strain, 3 h, at 10 µM, stronger effect = higher value
# [6] = TOR pathway RTG branch CIT2 reporter changes – S. cerevisiae, GFP fusion, multiplex flow cytometry, primary screen (AID 1870;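 active means percent response above a set limit, the screen-wide mean plus 3 SD, cut at about 130% in these data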;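 further: barcoded CIT2-GFP strain pooled with four other GFP strains with rapamycin as positive control; median GFP fluorescence per well over plate mean of DMSO wells so 100% = DMSO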); settings: S. cerevisiae CIT2-GFP expression, 3 h, at 10 µM, stronger effect = higher value
# [7] = TOR pathway LAP4-GFP level changes – S. cerevisiae, multiplex flow cytometry, primary screen (AID 1873;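 active means GFP signal, as percent of the solvent control, above the screen mean plus 3 SD, about 149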); settings: S. cerevisiae LAP4-GFP expression, 3 h, at 10 µM, stronger effect = higher value
# [8] = reduced mouse 2C T cell binding to pMHC/ICAM-1 vesicles – MLPCN validation set, flow cytometry, LFA-1/ICAM-1 modulator project, pilot screen (AID 2523;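 active means response below a set limit, under 55% cells CD8-positive and vesicle-bound, and CD8 cells' 90th-percentile brightness under 279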;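 on vesicle binding response: mean PE anti-B7-1 fluorescence of CD8+ cells relative to row control; 100% = QL9-loaded vesicles with DMSO vehicle in the same plate row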); settings: 2C mouse CD8+ T cells, at 7 µM, stronger effect = lower value; double positive events: measured here: CD8+/vesicle+ event percentage
# [9] = molecular target: Integrin beta-1 (Homo sapiens) + Integrin alpha-4 (Homo sapiens) (UniProt P13612+P05556); test: alpha4beta1 integrin LIBS antibody binding reduction – U937 cells, HUTS-21 mAb, flow cytometry, validation set, VLA-4 allosteric modulator project, pilot screen (AID 2674;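 active means inhibition above 50%, about 3 SD of the validation set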;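 further: antibody binding induced by the VLA-4 ligand LDV present at three times its Kd; 0% = LDV ligand with antibody and no compound and 100% = antibody without LDV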); settings: HUTS-21 LIBS mAb binding, at 6.7 µM, stronger effect = higher value
# [10] = calorie-restriction mimetic ROS inhibitors, yeast – validation compound set, pilot screen (AID 2706;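 active means superoxide response below 65% of plate, a cut near 3 SD across the whole screen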;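 further: yeast exposed to compound for one week at 30 degrees C before staining; 100% = mean of all compound wells on the same plate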); settings: S. cerevisiae aging, superoxide DHE fluorescence; at 10 µM; stronger effect = lower value
# [11] = molecular target: Beta-adrenergic receptor kinase 1 (Homo sapiens) (UniProt P25098); test: GRK2 binders displacing RNA aptamer, biochemical, validation, human GRK2, bead flow cytometry (AID 488806;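 active means aptamer binding inhibition above 30%, about 3 SD of noise from non-fluorescent compounds; inactive means inhibition at or below 30%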); settings: bead-bound GRK2, FAM-aptamer displacement, at 10 µM, stronger effect = higher value
# Beta-adrenergic receptor kinase 1 (Homo sapiens), sequence (P25098 whole entry, looked up): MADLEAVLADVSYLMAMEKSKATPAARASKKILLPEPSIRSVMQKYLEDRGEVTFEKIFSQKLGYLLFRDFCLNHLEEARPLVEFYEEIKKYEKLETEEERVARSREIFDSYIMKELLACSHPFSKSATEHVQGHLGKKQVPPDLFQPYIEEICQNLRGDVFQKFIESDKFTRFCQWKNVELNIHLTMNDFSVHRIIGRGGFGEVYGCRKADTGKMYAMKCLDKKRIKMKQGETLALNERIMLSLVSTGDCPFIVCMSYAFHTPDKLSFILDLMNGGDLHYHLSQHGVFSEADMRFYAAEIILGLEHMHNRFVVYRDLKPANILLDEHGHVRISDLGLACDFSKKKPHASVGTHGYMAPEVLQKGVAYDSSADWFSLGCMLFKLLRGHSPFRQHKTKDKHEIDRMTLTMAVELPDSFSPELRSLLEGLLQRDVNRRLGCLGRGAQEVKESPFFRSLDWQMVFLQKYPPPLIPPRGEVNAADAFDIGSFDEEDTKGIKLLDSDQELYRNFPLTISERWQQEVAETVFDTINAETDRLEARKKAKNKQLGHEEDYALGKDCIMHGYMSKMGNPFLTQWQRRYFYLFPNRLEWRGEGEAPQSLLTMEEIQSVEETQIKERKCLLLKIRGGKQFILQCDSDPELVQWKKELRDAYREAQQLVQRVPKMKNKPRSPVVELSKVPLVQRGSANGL
# [12] = molecular target: AP-2 complex subunit beta (Homo sapiens) (UniProt P63010); test: beta-arrestin/AP2 interaction blockers – biochemical, validation set, GST-AP2 beads, flow cytometry, pilot screen (AID 504541;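 active means inhibition above 54%, about 3 SD of non-fluorescent compounds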;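 further: AP2 carries R879A mutation and is captured from E. coli lysate; bead-bound FITC arrestin peptide fluorescence measuring arrestin peptide binding to AP2; 0% = DMSO wells and 100% = excess unlabeled arrestin peptide control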); settings: FITC arrestin peptide, at 10 µM, stronger effect = higher value
# AP-2 complex subunit beta (Homo sapiens), sequence (P63010 whole entry, looked up, one chain of several): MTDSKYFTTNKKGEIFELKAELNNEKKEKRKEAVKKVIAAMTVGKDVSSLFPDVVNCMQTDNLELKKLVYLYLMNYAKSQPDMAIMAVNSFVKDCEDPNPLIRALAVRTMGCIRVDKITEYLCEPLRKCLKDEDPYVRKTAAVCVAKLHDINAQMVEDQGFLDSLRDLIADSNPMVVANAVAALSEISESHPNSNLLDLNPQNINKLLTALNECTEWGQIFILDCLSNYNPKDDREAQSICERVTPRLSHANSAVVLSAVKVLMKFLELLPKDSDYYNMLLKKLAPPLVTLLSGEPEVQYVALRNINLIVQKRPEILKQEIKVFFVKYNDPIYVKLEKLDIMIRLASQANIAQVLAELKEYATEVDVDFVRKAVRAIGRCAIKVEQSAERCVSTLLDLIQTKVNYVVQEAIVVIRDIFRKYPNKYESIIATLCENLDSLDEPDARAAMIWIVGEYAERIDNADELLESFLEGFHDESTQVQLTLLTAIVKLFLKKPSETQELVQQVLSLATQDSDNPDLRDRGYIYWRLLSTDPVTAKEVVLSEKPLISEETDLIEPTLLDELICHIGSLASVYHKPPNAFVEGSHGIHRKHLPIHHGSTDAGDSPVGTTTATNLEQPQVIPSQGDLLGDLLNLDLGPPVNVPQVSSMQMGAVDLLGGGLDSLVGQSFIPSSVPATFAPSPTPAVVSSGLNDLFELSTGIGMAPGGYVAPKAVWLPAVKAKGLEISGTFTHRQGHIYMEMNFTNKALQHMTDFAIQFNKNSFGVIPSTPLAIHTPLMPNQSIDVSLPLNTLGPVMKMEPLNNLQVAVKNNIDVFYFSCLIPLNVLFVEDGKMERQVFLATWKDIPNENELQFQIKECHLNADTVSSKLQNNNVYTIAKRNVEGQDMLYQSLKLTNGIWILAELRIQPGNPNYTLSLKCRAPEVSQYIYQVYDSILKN
# [13] = cytosolic pH regulators acting via V-ATPase – S. cerevisiae, pHLuorin, HTS validation (AID 504600; in the data active means response above about 15%;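 further: plate controls were DMSO for no effect and reference compound for full effect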); settings: V-ATPase proton transport, at 10 µM, stronger effect = higher value
# [14] = system: anti-desmoglein-3 scFv antibody binding to human DSG3; test: blockers of pathogenic pemphigus antibody–desmoglein-3 binding – biochemical, validation compound set, bead-based, flow cytometry, pilot screen (AID 588368;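 active means binding below the plate cutoff, the plate median minus 3 SD, with a reading above zero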;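 further: signal is the median channel fluorescence of bead-bound GFP antibody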); settings: Protein G beads, DSG3-Fc, scFv-GFP binding, at 10 µM, stronger effect = lower value
# [15] = system: Botulinum neurotoxin type F light chain protease (Clostridium botulinum); test: Clostridium botulinum type F light chain protease inhibitors, microsphere substrate cleavage, validation (AID 588459); settings: multiplex microsphere protease substrate cleavage assay, flow cytometry; at 10 µM; stronger effect = higher value
# [16] = molecular target: Botulinum neurotoxin type A (Clostridium botulinum) (UniProt P0DPI0); test: BoNT/A light chain protease inhibitors, biochemical, multiplex microsphere flow cytometry, validation set (AID 588460); settings: at 10 µM, stronger effect = higher value
# Botulinum neurotoxin type A (Clostridium botulinum), sequence (P0DPI0 whole entry, looked up): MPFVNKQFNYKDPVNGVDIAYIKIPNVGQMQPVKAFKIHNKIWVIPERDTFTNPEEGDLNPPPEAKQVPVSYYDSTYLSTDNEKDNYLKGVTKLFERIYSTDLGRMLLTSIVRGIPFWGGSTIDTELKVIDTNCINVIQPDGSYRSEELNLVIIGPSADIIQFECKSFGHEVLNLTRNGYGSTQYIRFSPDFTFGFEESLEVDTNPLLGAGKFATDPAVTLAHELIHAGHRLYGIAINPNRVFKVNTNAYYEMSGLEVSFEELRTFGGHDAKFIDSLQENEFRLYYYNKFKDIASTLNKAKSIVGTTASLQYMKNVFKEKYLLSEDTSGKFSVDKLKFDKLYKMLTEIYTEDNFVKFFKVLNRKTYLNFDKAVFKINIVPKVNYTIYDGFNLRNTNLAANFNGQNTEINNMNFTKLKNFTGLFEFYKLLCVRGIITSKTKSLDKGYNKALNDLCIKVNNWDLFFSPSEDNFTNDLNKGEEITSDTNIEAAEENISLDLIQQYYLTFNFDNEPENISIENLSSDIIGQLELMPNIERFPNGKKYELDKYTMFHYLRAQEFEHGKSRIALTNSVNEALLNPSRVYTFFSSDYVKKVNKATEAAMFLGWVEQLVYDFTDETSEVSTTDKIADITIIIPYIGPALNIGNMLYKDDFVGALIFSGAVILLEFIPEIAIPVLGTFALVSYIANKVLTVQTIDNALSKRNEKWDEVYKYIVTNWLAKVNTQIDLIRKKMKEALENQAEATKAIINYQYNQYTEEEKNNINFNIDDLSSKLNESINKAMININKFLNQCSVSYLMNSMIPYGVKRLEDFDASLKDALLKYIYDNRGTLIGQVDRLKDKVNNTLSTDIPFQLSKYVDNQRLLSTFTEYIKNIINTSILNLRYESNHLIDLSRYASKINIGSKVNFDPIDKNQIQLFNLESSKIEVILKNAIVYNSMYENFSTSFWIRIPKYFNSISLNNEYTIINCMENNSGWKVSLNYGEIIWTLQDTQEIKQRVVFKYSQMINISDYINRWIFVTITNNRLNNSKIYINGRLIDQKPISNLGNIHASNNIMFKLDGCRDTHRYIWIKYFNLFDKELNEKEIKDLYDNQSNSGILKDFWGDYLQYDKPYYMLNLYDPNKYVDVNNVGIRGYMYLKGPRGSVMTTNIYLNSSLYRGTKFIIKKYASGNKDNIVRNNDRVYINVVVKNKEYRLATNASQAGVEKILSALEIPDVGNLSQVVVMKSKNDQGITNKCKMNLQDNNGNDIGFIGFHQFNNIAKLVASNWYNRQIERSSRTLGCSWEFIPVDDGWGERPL
# [17] = molecular target: Lethal factor (Bacillus anthracis) (UniProt P15917); test: Bacillus anthracis lethal factor inhibition, microsphere flow cytometry protease assay, validation at 10 µM (AID 588461); settings: multiplex microsphere protease cleavage assay, stronger effect = higher value
# Lethal factor (Bacillus anthracis), sequence (P15917 whole entry, looked up): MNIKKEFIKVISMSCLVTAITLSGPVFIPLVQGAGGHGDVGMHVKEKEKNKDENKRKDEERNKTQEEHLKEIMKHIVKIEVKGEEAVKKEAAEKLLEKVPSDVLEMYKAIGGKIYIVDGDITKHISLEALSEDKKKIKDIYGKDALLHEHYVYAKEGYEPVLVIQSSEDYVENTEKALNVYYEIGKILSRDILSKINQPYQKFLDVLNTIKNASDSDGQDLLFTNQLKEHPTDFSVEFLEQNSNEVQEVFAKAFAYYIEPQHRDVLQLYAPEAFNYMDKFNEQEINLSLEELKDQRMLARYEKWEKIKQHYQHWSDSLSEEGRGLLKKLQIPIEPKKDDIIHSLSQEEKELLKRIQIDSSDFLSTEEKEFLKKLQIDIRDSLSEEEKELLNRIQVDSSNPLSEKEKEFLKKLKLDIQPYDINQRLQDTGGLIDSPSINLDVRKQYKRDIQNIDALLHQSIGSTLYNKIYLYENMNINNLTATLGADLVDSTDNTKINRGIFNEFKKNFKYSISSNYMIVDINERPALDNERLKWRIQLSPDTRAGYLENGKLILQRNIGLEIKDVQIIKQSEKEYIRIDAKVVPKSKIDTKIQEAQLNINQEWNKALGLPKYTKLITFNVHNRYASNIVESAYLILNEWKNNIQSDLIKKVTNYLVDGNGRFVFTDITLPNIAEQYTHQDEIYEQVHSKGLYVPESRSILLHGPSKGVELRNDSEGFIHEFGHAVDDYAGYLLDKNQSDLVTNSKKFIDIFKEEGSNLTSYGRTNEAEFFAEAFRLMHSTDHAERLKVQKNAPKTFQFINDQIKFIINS
# [18] = Nile Red efflux blockade in pump-expressing yeast – validation compound set, multiplex, phenotypic, pilot screen (AID 588506;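 active means efflux inhibition above 0.42, the validation set average plus 4 SD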;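 further: Nile Red retained in cells so higher fluorescence means more efflux inhibition; 0 = negative control wells and 1 = enniatin B 25 µM full block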); settings: S. cerevisiae pump-expressing triplex, Nile Red efflux flow cytometry; at 10 µM; stronger effect = higher value
# [19] = molecular target: ATP-binding cassette sub-family B member 6 (Homo sapiens) (UniProt Q9NP58); test: blockers of ABCB6-driven porphyrin uptake – K562-ABCB6 cells, flow cytometry, validation set, pilot screen (AID 588550;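 active means inhibition above the screen-wide mean plus 3 SD, about 51%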;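 further: 0% = DMSO wells and 100% = benzethonium chloride 70 µM positive control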); settings: K562-ABCB6 porphyrin accumulation, 1 h, at 10 µM, stronger effect = higher value
# ATP-binding cassette sub-family B member 6 (Homo sapiens), sequence (Q9NP58 whole entry, looked up): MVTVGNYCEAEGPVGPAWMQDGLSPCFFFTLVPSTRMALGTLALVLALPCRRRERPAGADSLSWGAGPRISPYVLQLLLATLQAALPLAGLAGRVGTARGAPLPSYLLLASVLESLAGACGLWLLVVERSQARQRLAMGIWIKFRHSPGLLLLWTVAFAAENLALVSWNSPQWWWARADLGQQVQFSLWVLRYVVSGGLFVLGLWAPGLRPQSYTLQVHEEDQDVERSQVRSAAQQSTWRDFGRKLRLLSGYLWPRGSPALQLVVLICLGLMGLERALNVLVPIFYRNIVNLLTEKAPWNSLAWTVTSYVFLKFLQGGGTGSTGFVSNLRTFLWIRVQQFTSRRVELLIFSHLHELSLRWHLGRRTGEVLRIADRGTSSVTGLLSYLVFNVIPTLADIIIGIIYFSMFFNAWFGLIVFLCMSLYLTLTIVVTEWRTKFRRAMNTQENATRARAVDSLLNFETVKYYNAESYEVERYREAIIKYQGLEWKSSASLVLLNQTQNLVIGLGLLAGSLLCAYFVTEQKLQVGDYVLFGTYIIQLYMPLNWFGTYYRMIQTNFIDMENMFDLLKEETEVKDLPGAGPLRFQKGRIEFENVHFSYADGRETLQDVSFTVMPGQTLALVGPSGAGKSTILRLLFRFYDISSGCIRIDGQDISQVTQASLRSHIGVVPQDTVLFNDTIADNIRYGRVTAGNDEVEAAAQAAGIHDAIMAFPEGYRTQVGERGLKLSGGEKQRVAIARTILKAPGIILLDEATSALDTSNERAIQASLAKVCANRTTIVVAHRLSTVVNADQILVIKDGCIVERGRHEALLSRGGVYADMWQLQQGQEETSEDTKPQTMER
# [20] = AML differentiation inducers, ER-HoxA9 marrow cells – cell-based, GFP/MAC1 double positive, flow cytometry, validation set, primary screen (AID 588685;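 active means differentiation response of at least 50%, scaled between solvent and reference control, from cells with both markers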;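 further: compound exposure lasts four days before antibody staining and flow analysis; 0% = DMSO wells and 100% = 5 µM fulvestrant positive control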); settings: stronger effect = higher value
# [21] = measured here: daughter cell gate
# [22] = measured here: mother cell gate
# [23] = measured here: daughter cell gate response
# [24] = measured here: mother cell gate response
compound,measurement,setting,value
O=C1NC(=O)C(=Cc2ccc(Sc3ccccc3)o2)C(=O)N1,GFP response vs DMSO,[1],103% (inactive)
same,GFP response vs DMSO,[1]; [21],93.1%
same,GFP response vs DMSO,[1]; [22],89.2%
same,GFP response relative to DMSO,[2],140% (inactive)
same,GFP response relative to DMSO,[2]; [23],107%
same,GFP response relative to DMSO,[2]; [24],148%
same,"GFP response, % of DMSO",[3],91.2% (inactive)
same,"GFP response, % of DMSO",[3]; [22],77.2%
O=c1[nH]c(=S)n(-c2ccccc2)c(O)c1/C=N/N1CCOCC1,GFP response vs DMSO,[1],102% (inactive)
same,GFP response vs DMSO,[1]; [21],103%
same,GFP response vs DMSO,[1]; [22],102%
same,GFP response relative to DMSO,[2],95.7% (inactive)
same,GFP response relative to DMSO,[2]; [23],97.5%
same,GFP response relative to DMSO,[2]; [24],96.2%
same,"GFP response, % of DMSO",[3],100% (inactive)
same,"GFP response, % of DMSO",[3]; [21],103%
same,"GFP response, % of DMSO",[3]; [22],99.3%
Fc1ccc(C(OCCN2CCCC2)c2ccc(Br)cc2)cc1 (stereo not given),percent of DMSO control GFP,[4],98.8% (inactive)
same,GFP response vs DMSO,[5],98.5% (inactive)
same,percent response of DMSO control,[6],93.9% (inactive)
same,GFP response vs DMSO,[7],109% (inactive)
same,double positive events,[8],69.4%
same,vesicle binding response,[8],310% (inactive)
same,inhibition,[9],-4.52% (inactive)
same,superoxide response (% of plate),[10],94.6% (inactive)
same,aptamer binding inhibition,[11],-9% (inactive)
same,inhibition,[12],-3.21% (inactive)
same,response,[13],0.75% (inactive)
same,binding (% of control),[14],103% (inactive)
same,inhibition,[15],5.6% (inactive)
same,inhibition,[16],-0.6% (inactive)
same,inhibition,[17],3% (inactive)
same,efflux inhibition (fraction of control),[18],0.84 (active)
same,inhibition,[19],7% (inactive)
same,differentiation response,[20],16.8% (inactive)
CN1C(=O)NC(=O)/C(=C\C=C\c2ccccc2[N+](=O)[O-])C1=O,GFP response vs DMSO,[1],102% (inactive)
same,GFP response vs DMSO,[1]; [21],90.4%
same,GFP response vs DMSO,[1]; [22],93.5%
same,GFP response relative to DMSO,[2],107% (inactive)
same,GFP response relative to DMSO,[2]; [23],103%
same,GFP response relative to DMSO,[2]; [24],112%
same,"GFP response, % of DMSO",[3],84.7% (inactive)
same,"GFP response, % of DMSO",[3]; [21],96.8%
same,"GFP response, % of DMSO",[3]; [22],70.8%
CCNC(=O)[C@H]1O[C@@H](n2cnc3c(N)ncnc32)[C@H](O)[C@@H]1O,percent of DMSO control GFP,[4],97% (inactive)
same,GFP response vs DMSO,[5],115% (inactive)
same,percent response of DMSO control,[6],104% (inactive)
same,GFP response vs DMSO,[7],88.6% (inactive)
same,double positive events,[8],48.3%
same,inhibition,[9],15.2% (inactive)
same,superoxide response (% of plate),[10],111% (inactive)
same,aptamer binding inhibition,[11],66% (active)
same,inhibition,[12],3.14% (inactive)
same,response,[13],0.72% (inactive)
same,binding (% of control),[14],107% (inactive)
same,inhibition,[15],-4.2% (inactive)
same,inhibition,[16],0% (inactive)
same,inhibition,[17],2.8% (inactive)
same,efflux inhibition (fraction of control),[18],0.37 (inactive)
same,inhibition,[19],11% (inactive)
same,differentiation response,[20],5.73% (inactive)
O=C1NC(=O)N(CCC2=CCCCC2)C(=O)/C1=C/c1cccs1,GFP response vs DMSO,[1],98.4% (inactive)
same,GFP response vs DMSO,[1]; [21],97.9%
same,GFP response vs DMSO,[1]; [22],97.6%
same,GFP response relative to DMSO,[2],134% (inactive)
same,GFP response relative to DMSO,[2]; [23],128%
same,GFP response relative to DMSO,[2]; [24],138%
same,"GFP response, % of DMSO",[3],91.2% (inactive)
same,"GFP response, % of DMSO",[3]; [21],93.6%
same,"GFP response, % of DMSO",[3]; [22],86.7%
